Hits are enriched below; roughly 0.98% of the tested compounds scored in any of these assays.
RTF Ca sens act = cardiac RTF calcium sensitization; AID 493008; hit rate 0.24% among 340,000; activation, % at 7.2 µM; IANBD-labeled TnC RTF fluorescence at EC20 calcium; 0% EC20 calcium, 100% full calcium;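 active = activation above the mean over all tested compounds plus 3 SD, cut at about 30% in these data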;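 also: rise in fluorescence read as greater calcium sensitivity of cardiac thin filaments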
Keap1 Nrf2 FP = inhibitors of human Keap1-Nrf2 protein-protein interaction; Q14145; Keap1 Kelch-Nrf2 peptide fluorescence polarization, 1536-well; inhibition, % at 9.4 µM; hit rate 0.15% among 340,000; AID 504523; in the data active = inhibition above about 12%;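 also: human Keap1 Kelch domain with fluorescein labeled Nrf2 9mer peptide probe; 0% = neutral control wells and 100% = peptide positive control; higher means more block of Keap1 binding to Nrf2 peptide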
LANA-H2A inh = blocks KSHV LANA binding to histone H2A/H2B; hit rate 0.6% among 320,000; Q9QR71; AID 2629; cell-free LANA-H2A/H2B peptide, fluorescence polarization; inhibition, % (no concentration beside the values); in the data active = inhibition mostly above about 10%, no sharp cut-off; inactive = mostly below about 6.7%
RTF Ca sens inh = cardiac RTF calcium desensitization; hit rate 0.12% among 340,000; IANBD-labeled cardiac RTF, Ca2+ fluorescence; AID 493244; inhibition, % at 7.15 µM;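 active = inhibition above the mean inhibition of all tested compounds plus 3 SD, cut at about 17% in these data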;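 also: assay run at fixed EC70 calcium of 1.6 mM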
C-LANA FP = blocks KSHV LANA C-terminal domain binding to DNA. MBP-C-LANA/FAM-LBS DNA binding, fluorescence polarization. inhibition, % at 9 µM. hit rate 0.078% among 340,000. AID 504423;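 active = highest replicate inhibition at or above 60% at 9 µM, even if other replicates fall short; inactive = all replicates below 60% inhibition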;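 also: 0% = neutral control wells and 100% = 4 µM acridine orange control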
Numbers without * were called inactive; ? = inconclusive; nt = no result shown; + = active, no number.

SMILES	RTF Ca sens act	Keap1 Nrf2 FP	LANA-H2A inh	RTF Ca sens inh	C-LANA FP
CC(/C=C1\SC(=S)N(CCCC(=O)Nc2ccc(C(=O)O)cc2)C1=O)=C\c1ccccc1	-2	-3	3	-3	85*
Cc1ccc(NC(=O)c2c(C)nn(-c3ccccc3)c2Cl)cc1	2	-6	3	-16	1
Cc1cc([N+](=O)[O-])cc2c1NC(=O)C2(O)N1CCOCC1 (stereo not given)	-1	-6	58*	-18	0
Cc1ccccc1NC(=O)CSc1nnc(-c2ccco2)c(-c2ccco2)n1	-4	-3	0	-5	1
O=C(O)c1cccc(-n2c(/C=C/c3ccccc3)nc3ccccc3c2=O)c1	-5	-5	-3	5	0
CCCn1c(=N)c(C#N)cc2c(=O)n3cccc(C)c3nc21	nt	nt	2	nt	nt
Cc1cc(O)ccc1C1(c2ccc(O)cc2C)OC(=O)c2ccccc21	-6	5	-3	-6	1
COc1cc(/C=N/O)c(Br)cc1OCC(=O)Nc1ccccc1C	-1	-3	17*	9	-1
CCCCc1nnc(NC(=O)C(C)Sc2nc(C)cc(=O)[nH]2)s1 (stereo not given)	2	-1	12*	-3	-1
CC(C)(C)NCC(=Cc1ccccc1)C(=O)c1ccccc1	3	-11	nt	1	0
Cc1c2cnccc2c(C)c2c1oc1ccccc12	-2	-4	nt	-17	-1
CCN1CC=C2C(C#N)=C(N)C(C#N)(C#N)C(c3cc(Cl)ccc3Cl)C2C1 (stereo not given)	39*	?	13	-38	29
O=C(O)c1ccc2c(c1)C(=O)/C(=C/c1ccccc1)C2=O	0	2	2	-13	19
COC(=O)C1CCN(C(=O)c2ccc(Cl)c(S(=O)(=O)NCc3cccnc3)c2)CC1	-2	1	43*	-7	1
COc1ccccc1/C=C/C=C1\Oc2c(ccc(O)c2CN(C)C)C1=O	107*	-41	-27	-147	11
COc1cccc(/C=C/C(=O)OCC(=O)c2ccc(C)c(C)c2)c1OC	-2	-3	20*	-2	0
COCCCNC(=O)c1ccccc1Oc1ccccc1	-3	-2	5	-5	0
CC12CCC(C)(O1)C1C(=O)N(c3nccs3)C(=O)C12 (stereo not given)	2	0	nt	-10	0
CN1CCC(N(CCc2ccccc2)C(=O)CCC(=O)O)CC1	35*	-3	-2	-8	-4
Cn1c(=O)c2[nH]c(-c3ccc(S(=O)(=O)O)cc3)nc2n(C)c1=O	2	-2	5	-3	-1
O=C(NN1C(=O)/C(=C/c2cc([N+](=O)[O-])ccc2O)SC1=S)c1ccccc1O	nt	nt	-2	nt	nt
S=C1NCN(Cc2ccco2)CN1	0	-2	5	-3	0
O=C(CN1CCCCCC1=O)N1CCN(S(=O)(=O)c2cccs2)CC1	-2	-5	2	2	-1
O=c1oc2c3c4c(cc2c(C(F)(F)F)c1CCN1CCOCC1)CCCN4CCC3	70*	0	6	-68	6
Cc1ccc(-c2csc3ncnc(-n4cnc5ccccc54)c23)cc1	11	-2	0	-4	0
SMILES	RTF Ca sens act	Keap1 Nrf2 FP	LANA-H2A inh	RTF Ca sens inh	C-LANA FP
O=C(COc1coc(CN2CCN(c3ccc(F)cc3)CC2)cc1=O)NCC1CCCO1 (stereo not given)	2	-4	-3	-7	-1
Cc1c(-c2ccccc2)oc2c(C(=O)OCC(=O)Nc3ccc(C(N)=O)cc3)cccc2c1=O	-4	0	28*	-4	-4
COc1cccc(-n2cc(C(=O)NC(C)C)c3ccccc3c2=O)c1	5	2	3	-7	-3
CCCCOC(=O)C(C#N)c1nc2ccccc2nc1N1CCOCC1 (stereo not given)	-2	-8	8	-3	3
Cn1ncc(N=Cc2c(O)ccc3ccccc23)c1C(=O)Nc1cccc(Cl)c1	43*	8	8	-8	7
Cc1ccc(C)c2nc3sc(C(=O)N4CCOCC4)c(N)c3cc12	5	-5	-6	-12	0
Cc1onc(-c2ccccc2)c1C(=O)Nc1nnc(C(C)(C)C)s1	-1	5	10*	2	0
Cn1nc(CC(=O)NC2CCCCCCCCCCC2)c2ccccc2c1=O	4	-1	-4	-10	-2

Bioassay records (PubChem)
